# High-throughput results: PubChem, National Center for Advancing Translational Sciences (NCATS)
# hNpr1 antagonist = Natriuretic polypeptide receptor (hNpr1) antagonism - Primary qHTS | 1.6% of 76,000 active | Potency, µM (doses to about 46.3 µM), for the others: at the highest dose activity change, negative = inhibition, most hits filed as inhibitors | HEK293 hNpr1 GloSensor cGMP, ANP-stimulated luminescence; calls by dose curve; further: nearly all actives have a fitted effect of over 60% in size
#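 HEK293 cells stably expressing human Npr1 and cGMP GloSensor pGS-40F, loaded 2 h with 2% GloSensor reagent, given compound 30 min at room temperature. Luminescence read before and 20 min after 0.1 nM hNppA.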
# HEK cytotox = Cytotoxic Profiling in HEK 293 Cell Line of Diverse Libraries Using Quantitative High-Throughput Screening; HEK 293 viability, ATP luminescence (CellTiter-Glo), 48-72 h; Potency, µM (top dose mostly 115 µM), inactives show top-dose activity change, negative = cytotoxicity, hits mostly inhibitors; 6.6% of 94,000 active; further: nearly all actives have a fitted effect of over 60% in size
#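 HEK 293 cells at 250 cells/well were exposed to compounds by pintool transfer for 48 or 72 hr at 37 degree Celsius, 5% CO2. Viability was read as ATP-coupled luminescence with CellTiter-Glo after 10 min at room temperature.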
# FLuc inh = Firefly luciferase inhibition profiling of diverse chemical library using quantitative high-throughput screening; AID 1347043, 2019; Luciferin 4-monooxygenase (Photinus pyralis), P08659; Potency, µM (titrated, usually from 115 µM), actives largely listed as inhibitors; 2.5% of 76,000 active; purified P. pyralis luciferase, luminescence, biochemical; further: nearly all actives have a fitted effect of over 65% in size
# Target sequence (P08659 whole entry, looked up): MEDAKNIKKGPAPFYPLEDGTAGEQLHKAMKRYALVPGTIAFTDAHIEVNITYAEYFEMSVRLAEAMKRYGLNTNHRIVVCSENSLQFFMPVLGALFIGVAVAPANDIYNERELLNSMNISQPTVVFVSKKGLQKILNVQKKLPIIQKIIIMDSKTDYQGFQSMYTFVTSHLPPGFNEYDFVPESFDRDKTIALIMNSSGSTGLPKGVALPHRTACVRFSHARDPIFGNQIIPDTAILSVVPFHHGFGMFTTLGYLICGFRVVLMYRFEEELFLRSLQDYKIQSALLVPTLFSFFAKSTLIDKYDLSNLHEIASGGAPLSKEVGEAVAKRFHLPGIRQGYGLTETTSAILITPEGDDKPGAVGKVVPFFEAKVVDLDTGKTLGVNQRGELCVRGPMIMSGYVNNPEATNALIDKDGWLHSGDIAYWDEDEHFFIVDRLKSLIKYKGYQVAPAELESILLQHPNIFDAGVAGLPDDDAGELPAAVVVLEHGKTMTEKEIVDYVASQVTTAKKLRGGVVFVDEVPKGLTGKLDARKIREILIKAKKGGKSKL
#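 Luminescence read by CCD imager after adding enzyme (10nM final) to wells holding compound, titrated in qHTS. Substrates 10uM each D-luciferin and ATP; buffer 50mM Tris acetate pH 7.5, 10mM Mg acetate, Tween-20, BSA.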
# NIH3T3 tox = Cytotoxic Profiling in NIH 3T3 Cell Line of Diverse Libraries Using Quantitative High-Throughput Screening | NIH 3T3 viability, CellTiter-Glo ATP luminescence, 48-72 h | Potency, µM (titrated, usually from 96.7 µM), for the others: at the highest dose activity change, negative = cytotoxicity, most hits filed as inhibitors | 4.3% of 94,000 active | AID 1345082, 2018; further: nearly all actives have a fitted effect of over 55% in size
#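 NIH 3T3 cells at 400 cells/well received 23 nL of compound by pintool and were incubated 48 or 72 h at 37 °C. Viability was read as ATP-coupled CellTiter-Glo luminescence.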
# * hit, by the source's call; i = inactive; ? = inconclusive; nt = not tested or not shown; [ ] = remark or other dose. Compounds with a hit are over-represented: about 11% of the library has one in this group of screens. Unless noted, the call rests on the fitted dose curve; in most records, active means well fitted curve in the direction sought with a large enough effect; inconclusive means small, poorly fitted or top-dose-only effect, or another doubt; inactive means no such curve, though single readings can be large; an effect the other way counts as inactive or inconclusive. On the % scale 0 is the no-effect control and ±100 the full control effect; potency means the concentration at half of the fitted maximal effect.
SMILES,hNpr1 antagonist,HEK cytotox,FLuc inh,NIH3T3 tox
O=C(NCc1ccco1)c1ccc2c(c1)n(Cc1ccc(F)cc1)c(=O)c1ccnn12,-5%,?,i,22µM*
O=C(NCCc1nc(-c2ccccc2)cs1)c1ccc2nccn2c1,-17%,40µM*,i,?
N#Cc1cccc(-c2c(C(=O)NCc3ccccc3F)nc3sccn23)c1,nt,-28%,nt,-24%
COc1ccc(C(=O)N2CCN(c3cc(-c4ccc(F)cc4)[nH]n3)CC2)cc1OC,?,?,i,?
O=C(NCC(F)(F)F)c1cc(C2CC2)nc2onc(C3CCNC3)c12 (stereo unspecified),nt,-21%,nt,-14%
CC1(c2ccccc2)N(Cc2cccnc2)C(=O)OC12CCN(C(=O)C1CCC1)CC2 (stereo unspecified),0%[70.6 µM],-15%[172 µM],i,18µM*
COc1ccc(-c2nc(C3CC3)nc3c2CCN(Cc2cccn2C)CC3)cc1,nt,?,nt,-28%
CCCCc1nn(CC(=O)N2CCC(COC)C2)c(=O)n1Cc1ccccc1 (stereo unspecified),6%,-9%,i,-3%
O=C1c2cnc(-c3ccc(O)c(F)c3)nc2OCCN1c1ccccc1,-25%[70.6 µM],45µM*,?,8.9µM*
Fc1cccc(-c2cc(-c3cn[nH]c3)c3cncn3c2)c1,-13%[70.6 µM],?,i,?
COCCOC1CCN(C(=O)c2sc(C)nc2C)CC1,7%,0%,35µM*,3%
O=C(C1CCCN1C(=O)Nc1ccc(Cl)cc1)N1CCC(N2Cc3cccn3C2=O)CC1 (stereo unspecified),nt,?,nt,28µM*
Cc1noc(C)c1Cn1cc2c3c(cccc31)[C@H](CC(C)C)N[C@H](C(=O)N1CCOCC1)C2,0%,?,i,-21%
CCOc1cc(C(=O)NC2CCN(c3cc(-c4ccc(F)cc4)[nH]n3)C2)cc(OCC)c1OCC (stereo unspecified),1%,35µM*,i,25µM*
O=C(O)COc1ccc(-c2nccc3c2C(=O)N(Cc2c[nH]c4ccccc24)CC(COc2ccccc2)O3)cc1 (stereo unspecified),7%,4%,?,?
COc1cccc(-c2ccc(CN3CCCC3C(=O)NCC3CC3)cc2)c1 (stereo unspecified),nt,45µM*,nt,?
CCCCn1c(=O)c(C(=O)NCc2cccc(Cl)c2)nc2cccnc21,nt,?,nt,35µM*
Cc1ccc(OCCC2CCN(C(=O)CCc3ccccc3)C2)cc1 (stereo unspecified),-1%,?,i,?
COc1ccc(-c2ccccc2)cc1N1C(=O)[C@@H]2C[C@H]1CN2C(=O)CNC(N)=O,-1%,-4%,i,i
C=CCOc1c(OC)ccc2c1CN(Cc1ccccc1)C(=O)CCN2CC(O)COc1ccc(OC)cc1 (stereo unspecified),nt,?,nt,40µM*
COc1ccccc1-c1ccc(CN2CCCCC2C(=O)NCc2ccc3c(c2)OCO3)cc1 (stereo unspecified),nt,25µM*,nt,?
O=C(C1CCCN1[S+](=O)([O-])c1cccc(C(F)(F)F)c1)N1CCC(c2ccccc2)CC1 (stereo unspecified),nt,25µM*,nt,35µM*
COCCN1CCCCCC(O)c2cc(C(=O)NCCc3cccnc3)ccc21 (stereo unspecified),-2%,i,i,-7%
CC(C)C(=O)N1CCN(c2nc3c(s2)CC(C(=O)NCCc2cccs2)CC3)CC1 (stereo unspecified),-9%,79µM*,i,-23%
CCCCn1c(=O)c(C(=O)NC2CCCc3ccccc32)nc2cccnc21 (stereo unspecified),nt,40µM*,nt,35µM*
SMILES,hNpr1 antagonist,HEK cytotox,FLuc inh,NIH3T3 tox
Cn1ncc2c(C(=O)NC3CCOCC3)cc(-c3cccc(F)c3)nc21,nt,5%[172 µM],nt,-8%[138 µM]
CCN1CCC2(Cc3ccccc3CN(C(=O)c3cccc(Cl)c3)C2)C1 (stereo unspecified),nt,?,nt,-9%
COc1ccc(-c2cc(N3CCCN(C(=O)c4ccccc4)CC3)n[nH]2)cc1,3%,?,i,-11%
CCN1c2cc(C(=O)Nc3ccc(C)c(F)c3)ccc2C(=O)N2CCCCC21 (stereo unspecified),0%,?,i,28µM*
Cc1ccc(Nc2ccnc(N3CCC(NC(=O)c4ccccc4F)CC3)n2)cc1,nt,50µM*,nt,?
O=C(NCCc1ccccc1F)c1ccc2nccn2c1,nt,-4%[172 µM],nt,2%[138 µM]
CN1C[C@H](O)[C@]2(CCN(Cc3ccc(OC(F)(F)F)cc3)C2)S1(=O)=O,nt,?,nt,-27%
Cn1ncc2c(C(=O)N3CCN(Cc4ccccc4)CC3)cc(-c3ccc(Cl)cc3)nc21,nt,40µM*,nt,?
C[C@H]1[C@@H]2[C@H]3OC(=O)[C@@H](C)[C@@H]3CC[C@@]2(C)CC[C@@H]1NC(=O)c1ccc(C#N)cc1,0%[70.6 µM],?,i,89µM*
COc1cc(Cl)ccc1C(=O)N1CCC2(CC1)CC(O)CCO2 (stereo unspecified),5%,-1%,i,5%
CN1CC2(CCCN(CC3CC3)C2)c2cc(C(=O)Nc3ccn(C)n3)ccc21 (stereo unspecified),2%[70.6 µM],?,i,-13%[138 µM]
COc1ccc(CN2CCNc3cnc(Nc4ccccc4)cc3C2)cc1,?,89µM*,i,?
O=C(Cc1cccnc1)N1CCCC(c2ccccc2)(c2ccccc2)C1,-4%,45µM*,i,-16%
CCN1CCC(OCCCNC(=O)C2(CCO)CC23CCOCC3)CC1 (stereo unspecified),1%,i,i,i
CN(Cc1ccc(F)cc1)Cc1cccc(C(F)(F)F)c1,nt,0%[172 µM],nt,-10%[138 µM]
CNC(=O)c1c(-c2cnn(C)c2NCCc2ccccc2)noc1C,4%[70.6 µM],?,i,-13%[138 µM]
COc1ccc(C(=O)N[C@@H]2CN(Cc3cccnc3)C[C@H]2CN(C)C)cc1F,3%,?,i,?
O=C(Nc1cc(C2CC2)nn1-c1ccccc1)C1CC1,nt,i,nt,-9%[138 µM]
COc1cccc(CNC(=O)C23CCC=C2N(C2CCCC2)C(=O)CC3)c1OC (stereo unspecified),nt,?,nt,-19%
CSc1ccc(-c2cccc(C(=O)NCC(=O)NCc3cccc(C(F)(F)F)c3)c2)cc1,nt,40µM*,nt,?
O=C1N(C2CCCCC2)C[C@H]2CN(S(=O)(=O)c3ccccc3)CCN12,4%[70.6 µM],?,i,?
O=C(NC1CCN(c2ccc3nnc(-c4ccccc4)n3n2)CC1)c1ccccc1F,nt,?,nt,-24%
COC1CCCN(Cc2cn(-c3ccc(F)cc3)nc2-c2ccccc2Cl)C1 (stereo unspecified),-6%,?,i,?
CC(C)C[C@@H]1N[C@H](C(=O)NCCCn2ccnc2)Cc2c[nH]c3cccc1c23,2%[70.6 µM],?,i,?
